# KLF5 inhibitor = inhibitors of KLF5 expression; DLD-1 KLF5 promoter-luciferase reporter, luminescence; inhibition, % at 5 µM; 0.23% of 290,000 active;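 active means inhibition above a per-plate limit of that plate's mean compound inhibition plus 3 SD, cut at about 60% in these data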;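 further: 0% = DMSO wells and 100% = LY294002 at 200 µM; higher means less KLF5 promoter-driven luciferase light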
# CSC inhib = cancer stem cell inhibition. cancer stem cell-like cells viability, luminescence. inhibition, % at 7.5 µM. 1.1% of 300,000 active; in the data active means inhibition above about 75%; inconclusive means no clear call, values can overlap the other calls; tested in HMLE shEcad cells
# IEC-6 cytotox = IEC-6 cytotoxicity, counter-screen for KLF5 inhibitors; luminescence viability; inhibition, % at 5 µM; 0.78% of 290,000 active; in the data active means inhibition above about 22%;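 further: 0% = plate median of test compound wells and 100% = cytotoxic reference compound wells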
# aSyn 5UTR inh = 5' untranslated region of α-synuclein, MLPCN primary screen. alpha-synuclein 5'UTR reporter, inhibitor activity. inhibition, % (tested at 7.5 µM). 0.82% of 300,000 active; in the data active means inhibition above about 60%; inconclusive means no clear call, values can overlap the other calls;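 further: H4 neuroglioblastoma cells stably carrying SNCA 5'UTR luciferase fusion; 0% = DMSO wells and 100% = positive control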
# SKKanGAS inh = inhibitors of SKKanGAS S. pyogenes growth in kanamycin (SK-promoter or general growth effect); BacTiter-Glo, 6 h; inhibition, % at 7.5 µM; 1.3% of 300,000 active;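 active means mean replicate score, as percent of positive control median, at least 50; inconclusive means mean below 50 but one replicate at or above 50; inactive means mean and every replicate below 50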;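 further: strain carries kanamycin resistance gene driven by streptokinase promoter and grows in 40 µg/ml kanamycin; loss of luminescence reflects streptokinase promoter inhibition or plain growth inhibition; 0% = median of DMSO wells and 100% = positive control at its reference dose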
# The depositor's hits bear a star; ? = inconclusive; . = no result shown. Rows were chosen to be rich in hits. Some 3% of all compounds tested hit in one or more screens of this group.
SMILES,KLF5 inhibitor,CSC inhib,IEC-6 cytotox,aSyn 5UTR inh,SKKanGAS inh
O=C(OCc1csc(-c2ccccc2)n1)c1ccccc1O,-19,-8,-4,-149,50*
CCc1ccc(-c2cc(C(=O)Nn3cnnc3)c3ccccc3n2)cc1,55,41,5,74*,32
CCC1CCCCN1c1cc(C)nc2cc(-c3cccc(C)c3)nn12 (stereo not given),-24,.,-6,17,57*
CCCC(C)NC(=O)c1sc2nc3n(c(=O)c2c1C)CCC3 (stereo not given),-27,-2,1,-46,-3
Cc1ccc(NNc2c(C)nc3ccccc3nc2=O)cc1,-25,35,-4,-112,18
Cc1nc(NC(=O)c2ccc(F)cc2)sc1C(=O)Nc1ccc2c(c1)CCC2,-3,35,-4,-99,16
COc1ccc(Nc2cc(Nc3cc(OC)c(OC)c(OC)c3)ncn2)cc1,-5,35,18,20,-8
Cn1c(=O)c(C#N)c(-c2ccc(F)cc2)c2cc(C(=O)c3cc(Cl)cc(Cl)c3O)cnc21,-15,124*,-2,-1,99*
Nc1nc(Cl)nc(N(c2ccccc2)c2ccccc2)n1,0,-9,8,2,-8
CCCN(CCC)CCCNC(=O)Cn1cnc2sc(C)c(S(=O)(=O)N3CCOCC3)c2c1=O,-13,6,2,-7,9
Nc1ccc(C(=O)N/N=C/c2cn(Cc3cccc(F)c3)c3ccccc23)cc1,-28,17,6,70*,21
O=C(/C=C/c1cccs1)NC(=S)NNC(=O)c1ccccc1O,2,.,-4,103*,79*
CCC(C)NC(=O)c1c(N)n(/N=C/c2ccccn2)c2nc3ccccc3nc12 (stereo not given),-28,.,-2,30,87*
O=C(Nc1nc2ccccc2n1CCN1CCCCC1)c1ccco1,-30,8,-4,-9,-5
CCCc1nnc(NC(=O)CCC(=O)N2CCN(c3ccccc3)CC2)s1,-18,1,2,-13,-7
COc1ccccc1-c1cc(C(F)(F)F)nc(S(=O)(=O)CCCC(=O)NC(C)C)n1,17,29,-1,-46,7
COc1ccc2ncc(S(=O)(=O)c3ccccc3)c(N3CCN(c4ccccc4)CC3)c2c1,9,12,5,8,67*
O=C(CN1C(=O)NC2(CCCC2)C1=O)OCc1c(F)cccc1Cl,.,-5,.,-3,-8
Cn1c(/C=C/c2ccc([N+](=O)[O-])o2)nc2ccccc2c1=O,-21,110*,6,98*,48
CCOc1cc(/C=N/O)cc(Br)c1OCc1ccc(Cl)cc1,-2,117*,0,20,4
O=C(CNC(=O)Cc1ccc(Cl)cc1)NCc1ccco1,-19,0,-2,16,1
N#Cc1ccc(NC(=O)Cn2cnc(S(=O)(=O)N3CCCC3)c2)cc1,-5,2,2,6,1
COc1cccc(/C=N/NC(=O)c2ccoc2C)c1O,51,14,-1,-71,77*
COc1ccccc1NC(=O)NCCCCc1ccccc1,-22,0,-5,-4,50*
COCc1cc(CN2CCCC2)c(O)c2ncccc12,2,36,-2,?,0
SMILES,KLF5 inhibitor,CSC inhib,IEC-6 cytotox,aSyn 5UTR inh,SKKanGAS inh
COc1ccc(C(=O)NNC(=S)NC(=O)/C=C/c2cccs2)cc1,-31,-8,-4,30,62*
CCCN1CCc2c(sc(NC(=O)c3ccc(S(=O)(=O)N(C)c4ccccc4)cc3)c2C(=O)NC)C1,-4,78*,5,-26,15
Cn1nccc1C(=O)Nc1ccc2c(c1)OCO2,-82,6,-2,-115,3
CSc1ccc(CN2CCC(n3nccc3NC(=O)C3CCOC3)CC2)cc1 (stereo not given),0,3,2,5,15
CCOC(=O)C1=C(N)Oc2cc(O)ccc2C1c1cccc([N+](=O)[O-])c1 (stereo not given),-16,11,-8,-30,-3
O=C(Nc1nc2ccccc2n1CCN1CCOCC1)c1ccccc1,-15,-9,-2,-6,7
CC(C)c1ccc(OCC(=O)NNC(=S)NC(=O)c2cccs2)c(Br)c1,-35,-9,-6,-14,78*
O=C(N/N=C/c1cccc(F)c1)c1c(O)c2ccccc2[nH]c1=O,-13,35,2,-37,92*
O=[N+]([O-])c1ccc(Cl)c(S(=O)(=O)N2CCCCCC2)c1,-6,52,-4,3,6
O=C(Cn1nc2ccccc2n1)N/N=C/c1cc(Cl)cc([N+](=O)[O-])c1O,-23,.,-1,.,.
O=C(COC(=O)c1ccc[n+]([O-])c1)Nc1ccc([N+](=O)[O-])cc1Cl,.,-2,.,.,.
COc1ccc(-c2ccc([C@H]3[C@@H]4C=CCC[C@@]4(C)C(=O)N3Cc3ccccc3)c(F)c2)cc1,.,54,.,17,58*

# Source: PubChem (several laboratories)
